The record followed here is ChEMBL document CHEMBL3988442, “University of Dundee, Small-Polar-MMV Screening Library” (2021).

The structures appear in SMILES notation.

The target in one assay is T1, Proteasome subunit beta (Trypanosoma cruzi) (UniProt O96673).
T1 sequence (whole entry): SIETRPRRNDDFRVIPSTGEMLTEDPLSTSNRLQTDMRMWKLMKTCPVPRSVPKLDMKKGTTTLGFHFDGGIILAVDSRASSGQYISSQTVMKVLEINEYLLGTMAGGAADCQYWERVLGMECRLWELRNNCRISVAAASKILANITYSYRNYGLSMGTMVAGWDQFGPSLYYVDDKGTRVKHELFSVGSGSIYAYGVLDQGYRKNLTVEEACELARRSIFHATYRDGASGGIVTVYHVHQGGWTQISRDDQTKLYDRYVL
In words: Trypanosoma cruzi proteasome chymotrypsin-like activity (TcProtChymo) assay. Format: functional. Further details: scale not given: in the data most compounds retested in dose-response had high values. Conditions: 9.37 µM.
For `Cc1nonc1CC(=O)N1C[C@@H]2CC[C@H](C1)N(Cc1ccccc1)C2=O`, the Percent Effect amounted to 6.9%.

For `CCOCC(O)CN1CCN(C(=O)CC(C)C)CC1` (stereo not given), the Percent Effect was 7.39%.

As for `Cc1cnc(C(=O)N2CCCN(Cc3csc(C)n3)CC2)cn1`, the Percent Effect came to 18.8%.

Take `CN1CCCC1CNC(=O)c1nnn(-c2ccc(F)cc2)c1C1CC1` (stereo not given): the Percent Effect was determined as 8.2%.

As for `CN(Cc1cn2c(n1)CN(C(=O)CC1CC1)CC2)Cc1ccco1`, the Percent Effect was -3.44%.

On to `Cc1cccc(Cn2ccc(NS(C)(=O)=O)n2)c1`, for which the Percent Effect was found to be 9.65%.

As for `COc1cccc(COCC(=O)N2CCCC(N3CCCC3)CC2)c1` (stereo not given), the Percent Effect stood at 6.52%.

With `OCCOCCN1CCCC1c1nc2cc(F)ccc2[nH]1` (stereo not given), the Percent Effect was 14.3%.

As for `Cc1cnn(CC(C)NCc2nc(-c3cccnc3)no2)c1` (stereo not given), the Percent Effect is 13%.

As for `Cc1cc(C(=O)NCc2ccnc(N(C)C)c2)c(C)o1`, the Percent Effect stood at 8.62%.

As for `O=C(NCCn1ccnc1)c1cccc(F)c1`, the Percent Effect stood at 9.56%.

With `COc1ccccc1S(=O)(=O)Nc1ccc2c(C(=O)O)c[nH]c2c1`, the Percent Effect is 8.28%.

Consider `O=C(Cc1cccc(Cl)c1)N[C@@H]1CCNC[C@H]1O`, for which the Percent Effect stood at 9.7%.

Take `CC(=O)N(C)c1nc(CN2CCOC(Cn3cccn3)C2)cs1` (stereo not given): the Percent Effect is 15.9%.

Consider `N#CC1(C(=O)N2CCN(Cc3ccon3)CC2)CCC1`, for which the Percent Effect came out at 1.56%.

For the compound `COc1ccc(CN2CCCC(Nc3cccc(F)c3)C2)cc1O` (stereo not given), the Percent Effect is -5.06%.

As for `Cc1cccc(-n2cc(C(=O)N3CCn4c(C)nnc4C3)nn2)c1`, the Percent Effect came out at 3%.

Take `COc1ccnc(N2CCN(C(=O)c3csc(C4CC4)n3)CC2)n1`: the Percent Effect was -0.601%.

As to `CCNC(=O)[C@@H]1C[C@H](NC(=O)c2cncnc2C)CN1CCCSC`, the Percent Effect worked out at 9.68%.

Turning to `CCc1nc(CN2CCN(c3ncnc4cc(F)ccc34)CC2)no1`, the Percent Effect turned out to be 9.65%.

`O=C(c1cccc(Cn2ccnc2)c1)N1CCCC(n2ccnc2)C1` (stereo not given): the Percent Effect was 7%.

For the compound `O=C(COc1ccc(C(F)(F)F)cc1)NS(=O)(=O)c1cccnc1`, the Percent Effect amounted to 3.84%.

In the case of `NS(=O)(=O)N1CCc2ccc(NC(=O)Cc3ccc(F)cc3)cc21`, the Percent Effect is 6.92%.

Regarding `Cc1ccc(CC2CCCN2CC(=O)NCc2cccnc2)cc1` (stereo not given), the Percent Effect stood at 14.1%.

Consider `CN(C)CC1CSCCCN1C(=O)Nc1ccc(C(C)(C)C)cc1` (stereo not given), for which the Percent Effect worked out at 1.57%.

With `CC(CNC(=O)c1ccc(Cl)cc1I)N1CCCC1` (stereo not given), the Percent Effect came out at 27.4%.

As to `Cc1ncsc1C(=O)N(C)Cc1cccc(Cl)c1`, the Percent Effect amounted to 20.6%.

For the compound `COc1ccc(C2C3=C(COC3=O)Nc3[nH]nc(C)c32)cc1OC` (stereo not given), the Percent Effect is 12.8%.

Consider `COCCN1CCc2cc(C(=O)N(C)C)c(NC(C)C)nc2CC1`, for which the Percent Effect came to 0.429%.

Regarding `CCCC(=O)N1CCC(O)(Cn2c(CC)nc3ccccc3c2=O)CC1`, the Percent Effect worked out at 9.2%.

`CCc1nnsc1C(=O)NC1CCN(c2ccccn2)CC1`: the Percent Effect worked out at 15%.

For `Cc1ccc(CN2CC(C(=O)Nc3ccccc3)C3(CCOCC3)C2)s1` (stereo not given), the Percent Effect was 11.4%.

On to `COc1cccc(CC2CN(C3CCN(C(C)=O)CC3)CCO2)c1` (stereo not given), for which the Percent Effect was -0.499%.

In the case of `CCOCCCC(=O)NCCC(=O)N1CCN(c2ccccn2)CC1`, the Percent Effect came to 13.3%.

For `Cc1nc(CN2CCc3cncnc3C2)oc1C`, the Percent Effect was determined as 3.55%.

Consider `Cc1csc(N2CCN(C(=O)Cc3ccsc3)CC2)n1`, for which the Percent Effect was found to be 20.9%.

For the compound `COc1ncccc1C(=O)N1CCN(C(=O)Cc2ccccn2)CC1`, the Percent Effect turned out to be 18%.

As to `Cc1cc(-c2nnc(SCC(=O)O)n2C(C)c2ccccc2)nn1C` (stereo not given), the Percent Effect was 14.9%.

Take `Cc1ccccc1CSCCn1nc2ccccn2c1=O`: the Percent Effect came to 10.9%.

In the case of `Fc1cccc(-n2ccc(CN3CCCCC3Cn3cncn3)n2)c1` (stereo not given), the Percent Effect is -2.21%.

Another assay is filed under the species Homo sapiens. In words: To identify inhibition of the IFN signalling (Jak-Stat) pathway via expression of an eGFP reporter gene under the control of an IFN-stimulated response element (ISRE) containing MxA promoter. Format: functional. Further details: scale not given: direction of the effect not stated beside the values. Conditions: 30 µM.
For `Cc1nonc1CC(=O)N1C[C@@H]2CC[C@H](C1)N(Cc1ccccc1)C2=O`, the Percent Effect came out at 0.776%.

Consider `CCOCC(O)CN1CCN(C(=O)CC(C)C)CC1` (stereo not given), for which the Percent Effect turned out to be 12.1%.

In the case of `Cc1cnc(C(=O)N2CCCN(Cc3csc(C)n3)CC2)cn1`, the Percent Effect is -1.38%.

Regarding `CN1CCCC1CNC(=O)c1nnn(-c2ccc(F)cc2)c1C1CC1` (stereo not given), the Percent Effect came to 10.9%.

Regarding `CN(Cc1cn2c(n1)CN(C(=O)CC1CC1)CC2)Cc1ccco1`, the Percent Effect amounted to 20.3%.

On to `Cc1cccc(Cn2ccc(NS(C)(=O)=O)n2)c1`, for which the Percent Effect stood at 0.107%.

On to `COc1cccc(COCC(=O)N2CCCC(N3CCCC3)CC2)c1` (stereo not given), for which the Percent Effect was -5.01%.

On to `OCCOCCN1CCCC1c1nc2cc(F)ccc2[nH]1` (stereo not given), for which the Percent Effect is 9.67%.

On to `Cc1cnn(CC(C)NCc2nc(-c3cccnc3)no2)c1` (stereo not given), for which the Percent Effect was -8.09%.

Take `Cc1cc(C(=O)NCc2ccnc(N(C)C)c2)c(C)o1`: the Percent Effect is -12%.

With `O=C(NCCn1ccnc1)c1cccc(F)c1`, the Percent Effect was -11.5%.

Turning to `COc1ccccc1S(=O)(=O)Nc1ccc2c(C(=O)O)c[nH]c2c1`, the Percent Effect stood at 14.3%.

Take `O=C(Cc1cccc(Cl)c1)N[C@@H]1CCNC[C@H]1O`: the Percent Effect was found to be 0.775%.

Turning to `CC(=O)N(C)c1nc(CN2CCOC(Cn3cccn3)C2)cs1` (stereo not given), the Percent Effect is 10.3%.

Take `N#CC1(C(=O)N2CCN(Cc3ccon3)CC2)CCC1`: the Percent Effect amounted to 23.8%.

Turning to `COc1ccc(CN2CCCC(Nc3cccc(F)c3)C2)cc1O` (stereo not given), the Percent Effect turned out to be 53.9%.

Turning to `Cc1cccc(-n2cc(C(=O)N3CCn4c(C)nnc4C3)nn2)c1`, the Percent Effect worked out at 21.1%.

On to `COc1ccnc(N2CCN(C(=O)c3csc(C4CC4)n3)CC2)n1`, for which the Percent Effect stood at 0.351%.

Turning to `CCNC(=O)[C@@H]1C[C@H](NC(=O)c2cncnc2C)CN1CCCSC`, the Percent Effect is -11.3%.

Turning to `CCc1nc(CN2CCN(c3ncnc4cc(F)ccc34)CC2)no1`, the Percent Effect turned out to be 75.3%.

Consider `O=C(c1cccc(Cn2ccnc2)c1)N1CCCC(n2ccnc2)C1` (stereo not given), for which the Percent Effect is 29%.

`O=C(COc1ccc(C(F)(F)F)cc1)NS(=O)(=O)c1cccnc1`: the Percent Effect is -6.19%.

For the compound `NS(=O)(=O)N1CCc2ccc(NC(=O)Cc3ccc(F)cc3)cc21`, the Percent Effect worked out at 20.9%.

With `Cc1ccc(CC2CCCN2CC(=O)NCc2cccnc2)cc1` (stereo not given), the Percent Effect was -8.66%.

Regarding `CN(C)CC1CSCCCN1C(=O)Nc1ccc(C(C)(C)C)cc1` (stereo not given), the Percent Effect came to 13.1%.

Regarding `CC(CNC(=O)c1ccc(Cl)cc1I)N1CCCC1` (stereo not given), the Percent Effect is -7.67%.

For the compound `Cc1ncsc1C(=O)N(C)Cc1cccc(Cl)c1`, the Percent Effect is 7.48%.

In the case of `COc1ccc(C2C3=C(COC3=O)Nc3[nH]nc(C)c32)cc1OC` (stereo not given), the Percent Effect is 8.17%.

As for `COCCN1CCc2cc(C(=O)N(C)C)c(NC(C)C)nc2CC1`, the Percent Effect is -3.78%.

In the case of `CCCC(=O)N1CCC(O)(Cn2c(CC)nc3ccccc3c2=O)CC1`, the Percent Effect is 17.3%.

On to `CCc1nnsc1C(=O)NC1CCN(c2ccccn2)CC1`, for which the Percent Effect amounted to 15.5%.

With `Cc1ccc(CN2CC(C(=O)Nc3ccccc3)C3(CCOCC3)C2)s1` (stereo not given), the Percent Effect is -5.53%.

`COc1cccc(CC2CN(C3CCN(C(C)=O)CC3)CCO2)c1` (stereo not given): the Percent Effect is -4.71%.

As for `CCOCCCC(=O)NCCC(=O)N1CCN(c2ccccn2)CC1`, the Percent Effect came to 2.43%.

On to `Cc1nc(CN2CCc3cncnc3C2)oc1C`, for which the Percent Effect came to 2.92%.

With `Cc1csc(N2CCN(C(=O)Cc3ccsc3)CC2)n1`, the Percent Effect turned out to be 5.74%.

As to `COc1ncccc1C(=O)N1CCN(C(=O)Cc2ccccn2)CC1`, the Percent Effect was 17.4%.

For `Cc1cc(-c2nnc(SCC(=O)O)n2C(C)c2ccccc2)nn1C` (stereo not given), the Percent Effect came out at 7.01%.

Turning to `Cc1ccccc1CSCCn1nc2ccccn2c1=O`, the Percent Effect stood at 18.9%.

Turning to `Fc1cccc(-n2ccc(CN3CCCCC3Cn3cncn3)n2)c1` (stereo not given), the Percent Effect amounted to 17%.
